Each structure is given as a SMILES string.

In ChEMBL document CHEMBL2218924, “A broad activity screen in support of a chemogenomic map for kinase signalling research and drug discovery” (Biochem J, 2013) one finds residual activity data, which are given here for one compound.

The target of assay [1] is Tyrosine-protein kinase SYK (Homo sapiens) (UniProt P43405). The following applies: at 10 µM.
Assay [2] addresses T1, Mitogen-activated protein kinase kinase kinase 7 (Homo sapiens) (UniProt O43318).
T1 sequence (whole entry): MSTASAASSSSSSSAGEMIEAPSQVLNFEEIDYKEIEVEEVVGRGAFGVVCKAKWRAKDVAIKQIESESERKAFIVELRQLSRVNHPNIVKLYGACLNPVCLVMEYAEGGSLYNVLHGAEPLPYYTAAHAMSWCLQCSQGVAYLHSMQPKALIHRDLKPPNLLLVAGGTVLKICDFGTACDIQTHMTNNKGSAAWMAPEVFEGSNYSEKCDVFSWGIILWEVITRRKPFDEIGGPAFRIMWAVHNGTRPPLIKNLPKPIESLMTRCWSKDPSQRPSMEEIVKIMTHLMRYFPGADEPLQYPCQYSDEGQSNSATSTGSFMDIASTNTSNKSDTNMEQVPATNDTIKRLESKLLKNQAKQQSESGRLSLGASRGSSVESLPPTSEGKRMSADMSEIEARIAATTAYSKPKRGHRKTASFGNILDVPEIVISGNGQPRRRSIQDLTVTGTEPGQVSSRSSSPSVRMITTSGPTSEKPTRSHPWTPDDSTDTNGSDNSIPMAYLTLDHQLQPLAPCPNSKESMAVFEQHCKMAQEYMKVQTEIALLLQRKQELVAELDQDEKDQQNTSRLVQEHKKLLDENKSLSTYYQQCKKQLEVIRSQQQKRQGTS
The following applies: at 1 µM.

Assay [3] addresses T1, Mitogen-activated protein kinase kinase kinase 7 (Homo sapiens). The note with it: at 10 µM.
In assay [4] the target is T2, Serine/threonine-protein kinase TAO1 (Homo sapiens) (UniProt Q7L7X3).
T2 sequence (whole entry): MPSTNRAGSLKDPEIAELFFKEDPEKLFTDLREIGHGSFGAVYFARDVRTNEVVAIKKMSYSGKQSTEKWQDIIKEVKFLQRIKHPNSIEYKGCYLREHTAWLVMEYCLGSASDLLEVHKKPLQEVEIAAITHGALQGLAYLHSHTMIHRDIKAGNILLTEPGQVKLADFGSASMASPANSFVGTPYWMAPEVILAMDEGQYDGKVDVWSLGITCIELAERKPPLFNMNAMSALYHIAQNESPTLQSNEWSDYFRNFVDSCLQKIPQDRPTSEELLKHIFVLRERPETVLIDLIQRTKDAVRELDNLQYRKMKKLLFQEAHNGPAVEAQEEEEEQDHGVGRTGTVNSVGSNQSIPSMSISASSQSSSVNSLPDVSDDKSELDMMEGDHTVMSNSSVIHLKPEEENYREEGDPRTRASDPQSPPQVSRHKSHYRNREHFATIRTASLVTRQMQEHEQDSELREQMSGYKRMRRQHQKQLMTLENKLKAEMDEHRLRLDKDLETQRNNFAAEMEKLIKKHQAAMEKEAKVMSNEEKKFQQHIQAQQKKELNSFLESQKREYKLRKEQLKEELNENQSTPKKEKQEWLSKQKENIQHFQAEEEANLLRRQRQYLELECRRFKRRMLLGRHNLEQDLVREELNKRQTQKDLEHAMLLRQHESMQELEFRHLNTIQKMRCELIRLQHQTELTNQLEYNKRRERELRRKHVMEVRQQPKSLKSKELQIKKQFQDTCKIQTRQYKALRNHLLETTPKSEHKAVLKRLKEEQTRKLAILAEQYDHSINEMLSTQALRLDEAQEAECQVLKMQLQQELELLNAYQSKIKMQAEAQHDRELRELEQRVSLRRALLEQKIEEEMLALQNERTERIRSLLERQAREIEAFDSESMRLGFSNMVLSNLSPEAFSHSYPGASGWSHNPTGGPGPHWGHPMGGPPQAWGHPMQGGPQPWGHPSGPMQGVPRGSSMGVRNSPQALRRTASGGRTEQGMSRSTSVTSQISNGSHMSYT
The note with it: at 1 µM.

Assay [5] has as its target T2, Serine/threonine-protein kinase TAO1 (Homo sapiens). The note with it: at 10 µM.
For assay [6], the target named is T3, Serine/threonine-protein kinase TAO3 (Homo sapiens) (UniProt Q9H2K8).
T3 sequence (whole entry): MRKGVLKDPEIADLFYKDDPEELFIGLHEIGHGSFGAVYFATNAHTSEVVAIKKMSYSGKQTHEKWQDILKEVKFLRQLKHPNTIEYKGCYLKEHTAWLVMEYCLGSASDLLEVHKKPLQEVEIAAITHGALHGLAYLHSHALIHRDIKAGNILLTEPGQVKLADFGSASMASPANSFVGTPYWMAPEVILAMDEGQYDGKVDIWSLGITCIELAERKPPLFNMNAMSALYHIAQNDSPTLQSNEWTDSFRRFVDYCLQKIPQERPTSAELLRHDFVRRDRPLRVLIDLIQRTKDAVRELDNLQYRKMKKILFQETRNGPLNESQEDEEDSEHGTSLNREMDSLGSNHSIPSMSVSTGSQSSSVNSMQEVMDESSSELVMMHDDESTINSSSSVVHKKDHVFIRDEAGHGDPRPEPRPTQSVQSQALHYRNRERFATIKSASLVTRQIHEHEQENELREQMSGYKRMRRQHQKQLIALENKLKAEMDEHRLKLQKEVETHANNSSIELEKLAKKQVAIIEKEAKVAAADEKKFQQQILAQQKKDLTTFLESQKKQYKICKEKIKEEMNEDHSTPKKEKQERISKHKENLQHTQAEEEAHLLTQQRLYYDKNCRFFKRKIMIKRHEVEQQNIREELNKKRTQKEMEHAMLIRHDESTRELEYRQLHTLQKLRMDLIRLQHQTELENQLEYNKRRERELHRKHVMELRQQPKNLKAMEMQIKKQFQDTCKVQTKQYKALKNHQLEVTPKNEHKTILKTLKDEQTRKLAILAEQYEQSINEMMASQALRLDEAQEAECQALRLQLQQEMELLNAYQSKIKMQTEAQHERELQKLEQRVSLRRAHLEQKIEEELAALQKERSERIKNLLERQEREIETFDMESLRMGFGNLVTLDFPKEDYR
The following applies: at 1 µM.

The target in assay [7] is T3, Serine/threonine-protein kinase TAO3 (Homo sapiens). The note with it: at 10 µM.
Assay [8] addresses T4, Serine/threonine-protein kinase TBK1 (Homo sapiens) (UniProt Q9UHD2).
T4 sequence (whole entry): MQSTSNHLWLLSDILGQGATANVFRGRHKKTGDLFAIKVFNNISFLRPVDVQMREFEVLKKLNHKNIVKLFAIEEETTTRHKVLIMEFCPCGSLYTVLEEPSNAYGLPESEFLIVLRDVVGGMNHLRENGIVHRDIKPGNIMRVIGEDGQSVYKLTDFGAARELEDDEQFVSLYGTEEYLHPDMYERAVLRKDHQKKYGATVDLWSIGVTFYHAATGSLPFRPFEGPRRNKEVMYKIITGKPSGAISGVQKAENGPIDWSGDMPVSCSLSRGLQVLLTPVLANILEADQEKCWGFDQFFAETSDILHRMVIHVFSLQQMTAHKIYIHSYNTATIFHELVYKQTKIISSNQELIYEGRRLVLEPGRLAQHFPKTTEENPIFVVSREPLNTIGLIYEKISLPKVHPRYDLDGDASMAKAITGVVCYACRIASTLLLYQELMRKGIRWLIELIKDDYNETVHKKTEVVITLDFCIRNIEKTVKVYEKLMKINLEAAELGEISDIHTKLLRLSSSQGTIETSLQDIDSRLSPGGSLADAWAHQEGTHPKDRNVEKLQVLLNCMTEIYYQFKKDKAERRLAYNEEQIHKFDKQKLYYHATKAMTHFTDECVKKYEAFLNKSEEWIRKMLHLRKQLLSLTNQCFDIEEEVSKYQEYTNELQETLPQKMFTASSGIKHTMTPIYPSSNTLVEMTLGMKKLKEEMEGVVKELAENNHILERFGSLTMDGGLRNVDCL
The note with it: at 1 µM.

Assay [9] concerns the target T4, Serine/threonine-protein kinase TBK1 (Homo sapiens). The note with it: at 10 µM.
Assay [10] has as its target T5, TGF-beta receptor type-1 (Homo sapiens) (UniProt P36897).
T5 sequence (whole entry): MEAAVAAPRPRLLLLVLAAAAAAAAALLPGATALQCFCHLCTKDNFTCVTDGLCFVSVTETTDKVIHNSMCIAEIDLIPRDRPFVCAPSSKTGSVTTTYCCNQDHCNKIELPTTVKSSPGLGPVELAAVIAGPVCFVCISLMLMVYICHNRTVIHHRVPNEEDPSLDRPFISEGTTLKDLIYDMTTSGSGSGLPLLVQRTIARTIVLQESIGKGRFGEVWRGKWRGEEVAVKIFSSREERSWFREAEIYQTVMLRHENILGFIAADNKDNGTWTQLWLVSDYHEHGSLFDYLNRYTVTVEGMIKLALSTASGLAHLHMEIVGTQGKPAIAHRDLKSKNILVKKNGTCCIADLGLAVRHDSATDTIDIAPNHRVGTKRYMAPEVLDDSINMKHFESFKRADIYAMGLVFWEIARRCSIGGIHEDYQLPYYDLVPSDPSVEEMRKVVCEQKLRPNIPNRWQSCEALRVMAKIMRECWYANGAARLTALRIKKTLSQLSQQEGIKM
The following applies: at 1 µM.

The target of assay [11] is T5, TGF-beta receptor type-1 (Homo sapiens). The note with it: at 10 µM.
The target in assay [12] is Insulin-like growth factor 1 receptor (Homo sapiens) (UniProt P08069). The note with it: at 1 µM.
Sequence of Insulin-like growth factor 1 receptor (Homo sapiens) (P08069 31-736 limits assumed): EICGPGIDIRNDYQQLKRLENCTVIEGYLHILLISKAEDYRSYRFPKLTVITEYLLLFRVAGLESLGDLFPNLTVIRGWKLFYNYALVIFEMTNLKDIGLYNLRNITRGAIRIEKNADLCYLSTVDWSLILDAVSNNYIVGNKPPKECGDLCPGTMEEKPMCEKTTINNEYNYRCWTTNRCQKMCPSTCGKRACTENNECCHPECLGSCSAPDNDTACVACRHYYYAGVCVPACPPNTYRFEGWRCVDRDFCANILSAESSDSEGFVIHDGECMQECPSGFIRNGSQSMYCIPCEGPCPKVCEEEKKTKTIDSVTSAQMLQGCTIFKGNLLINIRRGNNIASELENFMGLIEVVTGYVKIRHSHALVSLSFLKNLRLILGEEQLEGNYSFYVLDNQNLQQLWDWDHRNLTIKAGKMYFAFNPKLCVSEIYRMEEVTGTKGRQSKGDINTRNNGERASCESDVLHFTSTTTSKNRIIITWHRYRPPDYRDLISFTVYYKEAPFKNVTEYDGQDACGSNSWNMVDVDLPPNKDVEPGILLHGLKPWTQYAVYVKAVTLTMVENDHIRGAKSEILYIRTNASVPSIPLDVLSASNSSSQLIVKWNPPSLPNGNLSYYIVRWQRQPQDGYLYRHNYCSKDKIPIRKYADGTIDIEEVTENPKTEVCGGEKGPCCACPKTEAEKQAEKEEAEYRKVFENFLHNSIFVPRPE
Sequence of Insulin-like growth factor 1 receptor (Homo sapiens) (P08069 741-1367 limits assumed): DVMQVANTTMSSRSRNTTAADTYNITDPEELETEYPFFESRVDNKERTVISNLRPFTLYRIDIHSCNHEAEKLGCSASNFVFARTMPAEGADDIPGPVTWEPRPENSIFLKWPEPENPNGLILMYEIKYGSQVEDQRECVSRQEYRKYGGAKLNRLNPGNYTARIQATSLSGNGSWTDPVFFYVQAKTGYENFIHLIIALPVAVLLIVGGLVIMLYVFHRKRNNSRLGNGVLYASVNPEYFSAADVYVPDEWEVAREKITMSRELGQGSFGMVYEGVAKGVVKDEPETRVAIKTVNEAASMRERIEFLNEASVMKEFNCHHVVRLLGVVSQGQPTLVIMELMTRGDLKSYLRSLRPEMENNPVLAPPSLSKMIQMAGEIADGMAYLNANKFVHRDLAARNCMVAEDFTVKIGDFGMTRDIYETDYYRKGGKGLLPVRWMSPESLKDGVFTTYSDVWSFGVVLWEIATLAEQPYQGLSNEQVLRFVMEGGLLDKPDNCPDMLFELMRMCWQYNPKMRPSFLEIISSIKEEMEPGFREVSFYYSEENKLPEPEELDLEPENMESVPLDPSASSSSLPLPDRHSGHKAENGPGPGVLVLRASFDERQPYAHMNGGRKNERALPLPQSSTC
Assay [13] has the same target. The following applies: at 10 µM.
Assay [14] deals with T6, Inhibitor of nuclear factor kappa-B kinase subunit beta (Homo sapiens) (UniProt O14920).
T6 sequence (whole entry): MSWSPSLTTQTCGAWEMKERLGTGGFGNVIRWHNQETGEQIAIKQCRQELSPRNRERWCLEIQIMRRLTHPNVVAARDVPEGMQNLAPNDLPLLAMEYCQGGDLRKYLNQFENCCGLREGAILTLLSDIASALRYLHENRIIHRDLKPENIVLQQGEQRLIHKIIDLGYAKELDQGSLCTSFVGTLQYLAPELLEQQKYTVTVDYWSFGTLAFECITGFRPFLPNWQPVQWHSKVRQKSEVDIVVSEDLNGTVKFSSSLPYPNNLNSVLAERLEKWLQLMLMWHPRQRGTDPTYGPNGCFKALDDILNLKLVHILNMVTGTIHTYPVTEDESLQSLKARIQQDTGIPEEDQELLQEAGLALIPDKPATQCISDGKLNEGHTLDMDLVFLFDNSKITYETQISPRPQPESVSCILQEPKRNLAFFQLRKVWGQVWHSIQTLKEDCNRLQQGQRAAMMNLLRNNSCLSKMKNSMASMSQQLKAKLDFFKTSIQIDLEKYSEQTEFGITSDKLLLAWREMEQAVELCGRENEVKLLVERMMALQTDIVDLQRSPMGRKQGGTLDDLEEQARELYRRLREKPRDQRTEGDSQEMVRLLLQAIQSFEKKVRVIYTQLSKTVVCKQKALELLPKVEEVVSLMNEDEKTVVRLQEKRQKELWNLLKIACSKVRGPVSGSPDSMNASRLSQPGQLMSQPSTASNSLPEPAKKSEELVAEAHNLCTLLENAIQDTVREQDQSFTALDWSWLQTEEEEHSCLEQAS
The following applies: at 1 µM.

For assay [15], the target named is T6, Inhibitor of nuclear factor kappa-B kinase subunit beta (Homo sapiens). The following applies: at 10 µM.
For assay [16], the target named is Insulin receptor (Homo sapiens) (UniProt P06213). The following applies: at 1 µM.
Sequence of Insulin receptor (Homo sapiens) (P06213 28-758 limits assumed): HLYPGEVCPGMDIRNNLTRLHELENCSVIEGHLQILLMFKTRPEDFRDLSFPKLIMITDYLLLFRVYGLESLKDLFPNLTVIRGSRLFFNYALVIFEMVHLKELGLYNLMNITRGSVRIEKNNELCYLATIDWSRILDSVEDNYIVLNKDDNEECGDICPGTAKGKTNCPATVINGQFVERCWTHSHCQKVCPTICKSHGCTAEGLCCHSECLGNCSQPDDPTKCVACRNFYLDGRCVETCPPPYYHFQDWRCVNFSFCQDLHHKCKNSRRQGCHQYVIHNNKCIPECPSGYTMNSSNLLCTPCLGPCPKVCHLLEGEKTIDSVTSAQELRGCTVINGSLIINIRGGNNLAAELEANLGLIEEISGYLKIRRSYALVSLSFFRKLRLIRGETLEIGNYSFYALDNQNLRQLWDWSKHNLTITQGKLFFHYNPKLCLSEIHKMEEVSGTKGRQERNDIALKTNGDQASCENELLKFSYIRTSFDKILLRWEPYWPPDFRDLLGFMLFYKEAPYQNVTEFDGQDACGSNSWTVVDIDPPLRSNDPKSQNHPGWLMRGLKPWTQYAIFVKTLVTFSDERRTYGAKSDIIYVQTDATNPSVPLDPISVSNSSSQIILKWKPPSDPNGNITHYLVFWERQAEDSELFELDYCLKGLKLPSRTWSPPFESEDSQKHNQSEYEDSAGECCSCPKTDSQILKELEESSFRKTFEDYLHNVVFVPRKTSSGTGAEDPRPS
Sequence of Insulin receptor (Homo sapiens) (P06213 763-1382 limits assumed): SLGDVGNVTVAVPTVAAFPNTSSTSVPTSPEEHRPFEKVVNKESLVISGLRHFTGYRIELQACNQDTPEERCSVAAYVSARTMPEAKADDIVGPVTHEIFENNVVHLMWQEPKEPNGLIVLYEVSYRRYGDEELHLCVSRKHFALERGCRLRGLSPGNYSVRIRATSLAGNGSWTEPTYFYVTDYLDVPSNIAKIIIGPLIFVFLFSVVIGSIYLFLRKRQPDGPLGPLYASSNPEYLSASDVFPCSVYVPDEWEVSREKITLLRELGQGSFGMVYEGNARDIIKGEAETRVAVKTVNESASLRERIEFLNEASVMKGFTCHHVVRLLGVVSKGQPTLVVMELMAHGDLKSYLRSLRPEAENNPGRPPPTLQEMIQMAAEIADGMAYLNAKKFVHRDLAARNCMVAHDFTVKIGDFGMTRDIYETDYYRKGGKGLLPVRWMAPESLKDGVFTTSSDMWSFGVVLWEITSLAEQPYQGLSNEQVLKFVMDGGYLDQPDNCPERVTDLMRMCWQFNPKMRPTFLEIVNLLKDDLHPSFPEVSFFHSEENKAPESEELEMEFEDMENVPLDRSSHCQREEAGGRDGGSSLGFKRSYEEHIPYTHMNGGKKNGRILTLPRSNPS

For the compound `O=C1C(Cl)=C(N2C(=O)CCC2=O)C(=O)c2ccccc21`, the residual activity was 101% in assay [1]; 94% in [2]; 83% in assay [3]; 89% in assay [4]; 94% in assay [5]; 101% in [6]. In addition, the residual activity in assay [7] came out at 94%; in assay [8] it was 68%; in assay [9], 60%; in assay [10], 100%; in assay [11], 90%; in assay [12], 90%. The residual activity worked out at 101% in [13], 116% in assay [14], 92% in [15] and 100% in assay [16].
